Shown are actives, neighbours in structure and some others; about 3.4% of the full set was active somewhere.
Mcl1-Bid inh: Mcl-1/Bid interaction inhibition; TR-FRET Mcl-1/Bid-Dy647 peptide binding, 1536-well; inhibition, % at 21.7 µM; hit rate 0.97% among 220,000; AID 1021;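 active means compounds that cut the binding signal by more than half at the single screening dose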;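 further: His-tagged Mcl-1 with europium anti-His antibody binding Bid BH3 peptide; 0% = Mcl-1 plus peptide wells and 100% = peptide-only wells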
14-3-3 Bad PPI: disrupts binding of bovine 14-3-3 zeta to phospho-Bad peptide; P63103; TR-FRET 14-3-3zeta/Dy647-pBad peptide displacement, 1 h; hit rate 0.71% among 220,000; inhibition, % at 21.7 µM;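 active means inhibition above about 70%, limit read from the data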;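 further: 0% = full 14-3-3 plus peptide FRET controls and 100% = background without 14-3-3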
Target sequence (P63103 whole entry, looked up): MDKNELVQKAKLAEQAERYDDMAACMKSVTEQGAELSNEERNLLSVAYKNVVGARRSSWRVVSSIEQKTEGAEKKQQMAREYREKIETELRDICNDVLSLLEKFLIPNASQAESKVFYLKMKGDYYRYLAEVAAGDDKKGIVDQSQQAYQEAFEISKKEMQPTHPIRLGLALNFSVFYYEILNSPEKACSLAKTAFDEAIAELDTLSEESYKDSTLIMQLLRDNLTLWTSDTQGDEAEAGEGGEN
eIF4E 4G PPI: eIF4E/eIF4G interaction inhibition in translation initiation; P63073+Q04637; TR-FRET eIF4E-eIF4GI(517-606) binding, 2 h; inhibition, % at 21.7 µM; hit rate 0.37% among 220,000;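 further: 0% = full FRET control wells and 100% = background wells lacking eIF4GI fragment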
Bim-Mcl-1: inhibitors of Bim-Mcl-1 interaction, human. Bead-based flow cytometry, Bim peptide-Mcl-1 binding. inhibition, % at 10 µM. hit rate 0.1% among 190,000. AID 1009; in the data active means inhibition above about 40%;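 further: 0% = no compound tracer wells and 100% = peptide blocker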
NCF1 inh: blocks human p47phox regulatory protein of NADPH oxidases. P14598. p47phox/p22phox peptide binding, fluorescence polarization, 2 h. inhibition, % at 24.7 µM. hit rate 0.53% among 220,000;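 further: 0% = p47phox with labelled peptide and 100% = labelled peptide alone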
Target sequence (P14598 whole entry, looked up): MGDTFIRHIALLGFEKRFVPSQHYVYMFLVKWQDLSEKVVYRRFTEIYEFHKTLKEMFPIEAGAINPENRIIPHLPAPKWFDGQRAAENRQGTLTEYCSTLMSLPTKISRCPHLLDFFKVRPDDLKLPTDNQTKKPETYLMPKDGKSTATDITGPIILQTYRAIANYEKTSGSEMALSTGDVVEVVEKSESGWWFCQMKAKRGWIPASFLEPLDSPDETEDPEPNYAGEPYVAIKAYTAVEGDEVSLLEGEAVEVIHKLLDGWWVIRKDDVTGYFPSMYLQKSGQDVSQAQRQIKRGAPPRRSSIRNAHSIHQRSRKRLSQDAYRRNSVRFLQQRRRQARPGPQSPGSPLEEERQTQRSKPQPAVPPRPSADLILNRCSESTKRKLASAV
Mcl1-Noxa inh: disrupts binding of human Mcl-1 to Noxa peptide. inhibition, % at 21.7 µM. TR-FRET Mcl-1/Noxa peptide binding, 2 h. hit rate 1.5% among 220,000;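 active means compounds that cut the protein-peptide binding signal by more than 50% relative to plate controls in a single-dose test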;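 further: His-tagged Mcl-1 with rhodamine Noxa BH3 peptide and terbium anti-His antibody; 0% = Mcl-1 plus Noxa peptide wells and 100% = peptide-only wells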
Numbers without * were called inactive; [ ] = dose if it differs, or a comment.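 How the source made its calls, unless noted: active means inhibition above about 30% (limit read from the data); inactive means the rest.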

`N=C1/C(=C/c2cccn2-c2ccc([N+](=O)[O-])cc2)C(=O)N=C2SC=CN12` gave Mcl1-Bid inh -63, 14-3-3 Bad PPI 11, eIF4E 4G PPI 1, Bim-Mcl-1 -7, NCF1 inh -15 and Mcl1-Noxa inh 61*.
For COc1ccc(/C=C2\SC(=N)N(c3nccs3)C2=O)cc1OC the results were Mcl1-Bid inh -70, 14-3-3 Bad PPI 9, eIF4E 4G PPI -1, Bim-Mcl-1 9, NCF1 inh -89 and Mcl1-Noxa inh 5.
For COc1ccc(-c2oc(NC(=O)c3ccc(C)cc3)c(C#N)c2-c2ccc(OC)cc2)cc1 the results were Mcl1-Bid inh 20, 14-3-3 Bad PPI 87*[fluorescence artefact?], eIF4E 4G PPI -12, Bim-Mcl-1 -2, NCF1 inh -15 and Mcl1-Noxa inh 10.
For Cn1c(/N=C/c2c(O)ccc3ccccc23)nc2ccccc21 the results were Mcl1-Bid inh 56*, 14-3-3 Bad PPI 11, eIF4E 4G PPI 8, Bim-Mcl-1 2, NCF1 inh 5 and Mcl1-Noxa inh 23.
Nc1ccccc1CNc1nc(NCCO)nc2c1ncn2CCN1CCOCC1 was read as Mcl1-Bid inh -74, 14-3-3 Bad PPI 35, eIF4E 4G PPI -3, NCF1 inh -3 and Mcl1-Noxa inh -14.
`CCCC1=NN2C(=N)/C(=C\c3ccc(SCc4ccco4)o3)C(=O)N=C2S1` gave Mcl1-Bid inh 49, 14-3-3 Bad PPI -3, eIF4E 4G PPI 11, Bim-Mcl-1 2, NCF1 inh -177 and Mcl1-Noxa inh 84*.
For CC(C)C(O)(C#CCN1CCCC1)c1ccccc1 (stereo not given) the results were Mcl1-Bid inh 32, 14-3-3 Bad PPI 52, eIF4E 4G PPI 5, Bim-Mcl-1 0, NCF1 inh 2 and Mcl1-Noxa inh 34.
`Cc1ccsc1C(=O)OCC(=O)N1CCOCC1` gave Mcl1-Bid inh 67*, 14-3-3 Bad PPI -2, eIF4E 4G PPI 1, Bim-Mcl-1 -5, NCF1 inh -13 and Mcl1-Noxa inh 2.
Screening O=c1nc(SCc2c(F)cccc2Cl)nc(-c2ccccc2)[nH]1 returned Mcl1-Bid inh -4, 14-3-3 Bad PPI 0, eIF4E 4G PPI 7, NCF1 inh -22 and Mcl1-Noxa inh 19.
C=CCOc1ccc(/C=N/NC(=O)C(=O)Nc2ccccn2)cc1OC was read as Mcl1-Bid inh -21, 14-3-3 Bad PPI 12, eIF4E 4G PPI 25, Bim-Mcl-1 -5, NCF1 inh 0 and Mcl1-Noxa inh 16.
Screening CCn1c(=NC(=O)C2COc3ccccc3O2)sc2c(C)ccc(OC)c21 (stereo not given) returned Mcl1-Bid inh 9, 14-3-3 Bad PPI -6, eIF4E 4G PPI 90*, NCF1 inh 13 and Mcl1-Noxa inh -30.
CCCc1cc(=O)[nH]c(SCC(=O)c2c[nH]c3ccccc23)n1 was read as Mcl1-Bid inh 0, 14-3-3 Bad PPI -2, eIF4E 4G PPI -3, Bim-Mcl-1 0, NCF1 inh -13 and Mcl1-Noxa inh 16.
For NS(=O)(=O)c1ccc(NC(=S)NCc2ccc(Cl)cc2)cc1 the results were Mcl1-Bid inh -40, 14-3-3 Bad PPI 13, eIF4E 4G PPI 35*, Bim-Mcl-1 -14, NCF1 inh -3 and Mcl1-Noxa inh 10.
O=C(c1ccc2ccccc2c1)N1CCN(c2ccc(O)cc2)CC1 was read as Mcl1-Bid inh -41, 14-3-3 Bad PPI 1, eIF4E 4G PPI 8, Bim-Mcl-1 5, NCF1 inh -4 and Mcl1-Noxa inh 53*.
CC(=O)Nc1scc(C)c1-c1nc2ccccc2s1 was read as Mcl1-Bid inh -8, 14-3-3 Bad PPI -15, eIF4E 4G PPI -4, NCF1 inh -22 and Mcl1-Noxa inh -3.
Screening Cc1ccc(OC(=O)c2sc3ncn(C)c(=O)c3c2C)cc1 returned Mcl1-Bid inh 1, 14-3-3 Bad PPI -6, eIF4E 4G PPI 2, Bim-Mcl-1 -5, NCF1 inh 2 and Mcl1-Noxa inh 11.
Screening CCc1cc(=O)oc2cc(C)cc(O)c12 returned Mcl1-Bid inh -23, 14-3-3 Bad PPI -7, eIF4E 4G PPI 2, Bim-Mcl-1 -1, NCF1 inh -16 and Mcl1-Noxa inh 8.
Screening CCN(CC)CC(C)OC(=O)c1cc(OC)c(OC)c(OC)c1 (stereo not given) returned Mcl1-Bid inh 51*, 14-3-3 Bad PPI 9, eIF4E 4G PPI -9, Bim-Mcl-1 -1, NCF1 inh -12 and Mcl1-Noxa inh 4.
Screening COc1cc(/C=C/C(=O)O)cc(S(=O)(=O)Nc2ccc3nc(SC)sc3c2)c1OC returned Mcl1-Bid inh -12, 14-3-3 Bad PPI -3, eIF4E 4G PPI 2, Bim-Mcl-1 -1, NCF1 inh -4 and Mcl1-Noxa inh 13.
Screening O=C(O)c1ccn2c(C(=O)c3ccccc3)c(-c3ccccc3)cc2c1 returned Mcl1-Bid inh -22, 14-3-3 Bad PPI -12, eIF4E 4G PPI 2, NCF1 inh -2 and Mcl1-Noxa inh -11.
`CC(=O)C1=C(C)NC(=O)NC1c1ccc(Cl)cc1` (stereo not given) gave Mcl1-Bid inh -32, 14-3-3 Bad PPI 2, eIF4E 4G PPI 2, Bim-Mcl-1 0, NCF1 inh 7 and Mcl1-Noxa inh 54*.
Cc1ccc(-c2c(C)sc3ncn(CC(=O)N4CCOCC4)c(=O)c23)cc1C was read as Mcl1-Bid inh -55, 14-3-3 Bad PPI -1, eIF4E 4G PPI -5, NCF1 inh -22 and Mcl1-Noxa inh -4.
Screening CC(=O)Nc1cccc(NC(=O)C2CC3CCC2C3)c1 (stereo not given) returned Mcl1-Bid inh -11, 14-3-3 Bad PPI -2, eIF4E 4G PPI 10, Bim-Mcl-1 0, NCF1 inh -16 and Mcl1-Noxa inh 11.
`O=C(CSc1nncc2ccccc12)N1CCCCC1` gave Mcl1-Bid inh -25, 14-3-3 Bad PPI -13, eIF4E 4G PPI -3, Bim-Mcl-1 -1, NCF1 inh 6 and Mcl1-Noxa inh 0.
Screening O=C(Nc1ccc2c(c1)OCCO2)NC1(C(F)(F)F)Oc2ccccc2O1 returned Mcl1-Bid inh 69*, 14-3-3 Bad PPI 33, eIF4E 4G PPI 3, Bim-Mcl-1 -1, NCF1 inh -11 and Mcl1-Noxa inh 25.
For COc1ccc2nc(NC(C)=O)sc2c1 the results were Mcl1-Bid inh -7, 14-3-3 Bad PPI 6, eIF4E 4G PPI 0, Bim-Mcl-1 0, NCF1 inh -4 and Mcl1-Noxa inh -7.
`CN(C)CCn1c(N)nc2ccccc21` gave Mcl1-Bid inh -19, 14-3-3 Bad PPI -2, eIF4E 4G PPI 3, NCF1 inh 2 and Mcl1-Noxa inh -5.
